{"source": "PubChem BioAssay (EPA / NIEHS)", "note": "Activity calls are given as the source filed them. The calls were made as follows: active = hit-call score of the fitted dose curve at least 0.9, where 1 is the maximum; inactive = score below 0.9."}
{"assay": "ATG_GRE_CIS: Attagene CIS-FACTORIAL HepG2 Assay for human Glucocorticoid Response Elements (GRE) (AID 2282947)", "conditions": "HepG2 GRE cis-reporter, Attagene multiplex mRNA; actives raise or lower the signal", "in_short": "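Assay uses human hepatoma HepG2 cells transfected with cis-promoter reporter units, exposed 24 h. mRNA from reporters detected by RT-PCR plus capillary electrophoresis; DMSO serves as negative control and baseline.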"}
{"molecule": "CCCCOC(=O)[C@@H](C)Oc1ccc(Oc2ccc(C#N)cc2F)cc1", "outcome": "inactive"}
{"molecule": "COc1cc(OC)nc(Sc2cccc(Cl)c2C(=O)O)n1", "outcome": "inactive"}
{"molecule": "CC(C)=CC1C(C(=O)OCN2C(=O)C3=C(CCCC3)C2=O)C1(C)C", "note": "(configuration not stated)", "outcome": "inactive"}
{"molecule": "C#CC(C)(C)NC(=O)c1cc(Cl)cc(Cl)c1", "outcome": "inactive"}
{"molecule": "O=C(O)c1cc(Oc2ccc(C(F)(F)F)cc2Cl)ccc1[N+](=O)[O-]", "outcome": "inactive"}
{"molecule": "CCOP(=S)(OCC)SCCSCC", "AC50": "15.4 µM (active)"}
{"molecule": "CCc1cnc(C2=NC(C)(C(C)C)C(=O)N2)c(C(=O)O)c1", "note": "(configuration not stated)", "outcome": "inactive"}
{"molecule": "CCOP(=S)(Oc1cnc(C(C)(C)C)nc1)OC(C)C", "note": "(configuration not stated)", "outcome": "inactive"}
{"molecule": "CCOP(=S)(OCC)OC(Cl)C(Cl)(Cl)Cl", "note": "(configuration not stated)", "outcome": "inactive"}
{"molecule": "CNC(=O)ON=C(C)SC", "outcome": "inactive"}
{"molecule": "CCCOc1nn(C(=O)NS(=O)(=O)c2ccccc2C(=O)OC)c(=O)n1C", "outcome": "inactive"}
{"molecule": "CCOC(=O)COc1cc(-c2nn(C)c(OC(F)F)c2Cl)c(F)cc1Cl", "outcome": "inactive"}
{"molecule": "CCOP(=S)(OCC)Oc1ccc([N+](=O)[O-])cc1", "outcome": "inactive"}
{"molecule": "CCNc1nc(Cl)nc(NC(C)(C)C#N)n1", "outcome": "inactive"}
{"molecule": "CCOP(=S)(OCC)Oc1ccc2c(C)c(Cl)c(=O)oc2c1", "outcome": "inactive"}
{"molecule": "COP(=O)(OC)SCn1c(=O)oc2cc(Cl)cnc21", "outcome": "inactive"}
{"molecule": "CCCCN(CC)c1c([N+](=O)[O-])cc(C(F)(F)F)cc1[N+](=O)[O-]", "outcome": "inactive"}
{"molecule": "CCC(=NOC/C=C/Cl)C1=C(O)CC(C2CCOCC2)CC1=O", "note": "(configuration not stated)", "outcome": "inactive"}
{"molecule": "COP(=O)(NC(C)=O)SC", "note": "(configuration not stated)", "outcome": "inactive"}
{"assay": "ATG_ISRE_CIS: Attagene CIS-FACTORIAL HepG2 Assay for human Interferon Regulatory Factor 1 (IRF1) binding to an Interferon-Stimulated Response Element (ISRE) (AID 2282948)", "conditions": "HepG2 ISRE cis-reporter (Attagene), mRNA transcription readout; actives raise or lower the signal", "in_short": "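Quantitation relies on labelled RT-PCR fragments separated by capillary electrophoresis. Human HepG2 cells bearing cis-promoter reporter constructs were treated 24 h; DMSO served as baseline for bidirectional fitting.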"}
{"molecule": "CCOP(=O)(SC(C)CC)N1CCSC1=O", "note": "(configuration not stated)", "outcome": "inactive"}
{"molecule": "CCCCOC(=O)[C@@H](C)Oc1ccc(Oc2ccc(C#N)cc2F)cc1", "outcome": "inactive"}
{"molecule": "CC(=NC#N)N(C)Cc1ccc(Cl)nc1", "outcome": "inactive"}
{"molecule": "CCc1cccc(C)c1N(C(=O)CCl)C(C)COC", "note": "(configuration not stated)", "outcome": "inactive"}
{"molecule": "COc1cc(OC)nc(Sc2cccc(Cl)c2C(=O)O)n1", "outcome": "inactive"}
{"molecule": "CON=C(C(=O)OC)c1ccccc1CON=C(C)c1cccc(C(F)(F)F)c1", "AC50": "12.6 µM (active)"}
{"molecule": "CC1=NNC(=O)N(/N=C/c2cccnc2)C1", "outcome": "inactive"}
{"molecule": "S=C1NCCN1", "outcome": "inactive"}
{"molecule": "CC(C)=CC1C(C(=O)OCN2C(=O)C3=C(CCCC3)C2=O)C1(C)C", "note": "(configuration not stated)", "outcome": "inactive"}
{"molecule": "CC(C1CC1)C(O)(Cn1cncn1)c1ccc(Cl)cc1", "note": "(configuration not stated)", "outcome": "inactive"}
{"molecule": "C#CC(C)(C)NC(=O)c1cc(Cl)cc(Cl)c1", "outcome": "inactive"}
{"molecule": "CCC(=O)Nc1ccc(Cl)c(Cl)c1", "outcome": "inactive"}
{"molecule": "O=C(O)c1cc(Oc2ccc(C(F)(F)F)cc2Cl)ccc1[N+](=O)[O-]", "outcome": "inactive"}
{"molecule": "CCOP(=S)(OCC)SCCSCC", "outcome": "inactive"}
{"molecule": "CCc1cnc(C2=NC(C)(C(C)C)C(=O)N2)c(C(=O)O)c1", "note": "(configuration not stated)", "outcome": "inactive"}
{"molecule": "CCOP(=S)(Oc1cnc(C(C)(C)C)nc1)OC(C)C", "note": "(configuration not stated)", "outcome": "inactive"}
{"molecule": "CCOP(=S)(OCC)OC(Cl)C(Cl)(Cl)Cl", "note": "(configuration not stated)", "outcome": "inactive"}
{"molecule": "CN(C)C(=O)Nc1cccc(C(F)(F)F)c1", "outcome": "inactive"}
{"molecule": "CNC(=O)ON=C(C)SC", "outcome": "inactive"}
{"molecule": "CCCOc1nn(C(=O)NS(=O)(=O)c2ccccc2C(=O)OC)c(=O)n1C", "outcome": "inactive"}
{"molecule": "CCOC(=O)COc1cc(-c2nn(C)c(OC(F)F)c2Cl)c(F)cc1Cl", "outcome": "inactive"}
{"molecule": "CCOP(=S)(OCC)Oc1ccc([N+](=O)[O-])cc1", "outcome": "inactive"}
{"molecule": "CC[C@H](C)[C@H]1O[C@]2(C=C[C@@H]1C)C[C@@H]1C[C@@H](C/C=C(\\C)[C@@H](O[C@H]3C[C@H](OC)[C@@H](O[C@H]4C[C@H](OC)[C@@H](NC)[C@H](C)O4)[C@H](C)O3)[C@@H](C)/C=C/C=C3\\CO[C@@H]4[C@H](O)C(C)=C[C@@H](C(=O)O1)[C@]34O)O2", "outcome": "inactive"}
{"molecule": "CN(C)[C@@H]1C(=O)C(C(N)=O)=C(O)[C@@]2(O)C(=O)C3=C(O)c4c(O)cccc4[C@@](C)(O)[C@H]3[C@H](O)[C@@H]12", "outcome": "inactive"}
{"molecule": "CCNc1nc(Cl)nc(NC(C)(C)C#N)n1", "outcome": "inactive"}
{"molecule": "CC(C)[C@H](C(=O)O[C@H](C#N)c1cccc(Oc2ccccc2)c1)c1ccc(Cl)cc1", "outcome": "inactive"}
{"molecule": "CCOP(=S)(OCC)Oc1ccc2c(C)c(Cl)c(=O)oc2c1", "outcome": "inactive"}
{"molecule": "CSc1nc(NC(C)C)nc(NC(C)C)n1", "outcome": "inactive"}
{"molecule": "COP(=O)(OC)SCn1c(=O)oc2cc(Cl)cnc21", "outcome": "inactive"}
{"molecule": "CN(C)NC(=O)CCC(=O)O", "outcome": "inactive"}
{"molecule": "Cc1nn(-c2cc(NS(C)(=O)=O)c(Cl)cc2Cl)c(=O)n1C(F)F", "outcome": "inactive"}
{"molecule": "CCCCN(CC)c1c([N+](=O)[O-])cc(C(F)(F)F)cc1[N+](=O)[O-]", "outcome": "inactive"}
{"molecule": "CCC(=NOC/C=C/Cl)C1=C(O)CC(C2CCOCC2)CC1=O", "note": "(configuration not stated)", "outcome": "inactive"}
